WRN helicase inh: inhibitors of human WRN helicase; actives 0.46% (n = 360,000); Potency, µM (highest dose often 114 µM), for inactives: at the top dose activity change, negative = inhibition, hits mostly inhibitors; Q14191; AID 651768; WRN helicase unwinding, fluorescent forked duplex, kinetic; also: potency is read from the fitted curve at half-maximal effect; nearly all actives have a fitted effect of over 55% in size
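WRN at 20 nM final preincubated with compound 15 min at room temperature; reaction started with 100 nM fluorophore/quencher forked duplex oligonucleotide and 2 mM ATP final. Unwinding followed kinetically by red fluorescence (ex 525, em 598 nm).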
PLK1 PBD block: blocks phosphopeptide binding to human PLK1 polo-box domain; P53350; Plk1 PBD binding of FITC phosphopeptide, fluorescence polarization; Potency, µM, inactives show max response, negative = inhibition, usual class: inhibitors; actives 2.8% (n = 360,000); also: potency is read from the fitted curve at half-maximal effect; series mostly up to about 57 µM; nearly all actives have a fitted effect of over 65% in size
PI5P4K alpha inh: blocks human PI5P4K alpha kinase activity | P48426 | PI5P4Kalpha enzyme, ADP-Glo luminescence, 60 min; active compounds read low | max response, % | actives 1.2% (n = 330,000) | AID 652105; active = max response of -50% or lower; inconclusive = between -30% and -50%; inactive = -30% or higher; also: value at the top dose of about 77 µM
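Controls without substrate or without enzyme flank wells where PI5P4Kalpha converts substrate using 5 microM ATP (final). Incubation lasts 60 minutes at room temperature; ADP formed is read by ADP-Glo luminescence.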
USP2a block: inhibitors of human ubiquitin-specific protease USP2a. AID 463254. Potency, µM (doses to about 38.3 µM), for the others: at the highest dose activity change, negative = inhibition, hits mostly inhibitors. actives 0.01% (n = 330,000). O75604. USP2 core, Ub-CHOP2 coupled fluorogenic reporter, 485/531;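 also: potency is read from the fitted curve at half-maximal effect; plate controls were DMSO wells for no effect and full inhibition by NEM control for full effect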
Target sequence (O75604 whole entry, looked up): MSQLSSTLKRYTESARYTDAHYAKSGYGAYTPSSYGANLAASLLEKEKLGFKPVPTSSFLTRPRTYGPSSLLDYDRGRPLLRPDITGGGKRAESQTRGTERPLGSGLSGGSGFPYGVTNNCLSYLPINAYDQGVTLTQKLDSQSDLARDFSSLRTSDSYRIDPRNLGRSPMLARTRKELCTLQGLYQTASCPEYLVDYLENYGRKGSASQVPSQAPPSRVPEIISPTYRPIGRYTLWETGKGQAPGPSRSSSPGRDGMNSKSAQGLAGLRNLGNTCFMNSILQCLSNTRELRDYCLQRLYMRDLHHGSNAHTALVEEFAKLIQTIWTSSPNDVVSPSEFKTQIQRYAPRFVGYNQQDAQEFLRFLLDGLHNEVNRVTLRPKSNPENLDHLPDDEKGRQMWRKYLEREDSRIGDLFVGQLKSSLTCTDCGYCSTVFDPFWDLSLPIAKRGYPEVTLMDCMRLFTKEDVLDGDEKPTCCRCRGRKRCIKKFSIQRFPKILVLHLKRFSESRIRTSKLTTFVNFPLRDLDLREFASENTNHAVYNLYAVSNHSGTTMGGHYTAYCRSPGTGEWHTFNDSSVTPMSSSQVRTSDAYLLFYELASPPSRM
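Cell-free coupled assay: 10nM USP2 core preincubated 30min RT with compound in Tris-HCl pH 8.0/CaCl2/CHAPS buffer, then 25nM Ub-CHOP2 and 25nM reporter substrate; fluorescence (Ex 485/Em 531) read after 60min RT, normalized to NEM inhibition, concentration-response curves fitted.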
USP1 inh: blocks the human USP1/UAF1 deubiquitinase complex; recombinant USP1/UAF1, Ub-Rhodamine cleavage fluorescence; actives 0.23% (n = 390,000); Potency, µM (top dose mostly 57.1 µM), without a hit: at the highest dose activity change, negative = inhibition, hits mostly inhibitors; O94782; also: potency is read from the fitted curve at half-maximal effect; nearly all actives have a fitted effect of over 60% in size
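USP1/UAF1 complex at 1 nM was preincubated with compound for 15 min at room temperature, then Ub-Rho substrate (150nM final) was added. Fluorescence (480/540 nm) was read kinetically, 6 reads every 60 seconds.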
* = called active by the depositor; [ ] = remark or other dose. Sampled rows, rich in hits. Any-hit rate of the full collection: about 3.3%. Unless noted, calls follow the shape of the dose curve; as a rule, active = well fitted curve in the direction sought with a large enough effect; inconclusive = small, poorly fitted or top-dose-only effect, or another doubt; inactive = no such curve, though single readings can be large; an effect the other way counts as inactive or inconclusive. Unless noted, % is scaled to controls: 0 for no effect and ±100 for the full control effect.

Results for CCN(CC)S(=O)(=O)c1cccc(-c2n[nH]c(=S)n2/N=C/c2ccc(Br)cc2)c1 ?
WRN helicase inh: -3.6%; PLK1 PBD block: 21.2µM*; PI5P4K alpha inh: -22.2; USP2a block: 5.4%; USP1 inh: -8.9%

What do the screens show for `COc1ccc(CNS(=O)(=O)c2ccc(N3CCCC3)cc2Br)cc1`?
WRN helicase inh: -2.1%; PLK1 PBD block: 23.8µM*; PI5P4K alpha inh: -27.2; USP2a block: -0.6%; USP1 inh: -26.6%

Results for Nc1ccc2cc3[nH]c4cc(N)ccc4c3nc2c1 ?
WRN helicase inh: 25.1µM*; PLK1 PBD block: 2.38µM*; PI5P4K alpha inh: -58.9*; USP1 inh: inconclusive

Results for Cc1ccc(NC(=O)N2CCC(NC(=O)c3ccco3)CC2)cc1 ?
WRN helicase inh: 3.9%; PLK1 PBD block: -8.0%; PI5P4K alpha inh: -1.8; USP2a block: 1.8%; USP1 inh: 2.0%

What do the screens show for `Cc1nc2c(C#N)c[nH]n2c(=O)c1CCO`?
WRN helicase inh: 2.5%; PLK1 PBD block: 9.47µM*; PI5P4K alpha inh: inconclusive; USP2a block: 0.0%; USP1 inh: inconclusive

How did COc1ccc(Nc2ncnc3onc(C)c23)cc1Cl do in these assays?
USP1 inh: -11.2%

How did O=C(Cn1cccc1C(=O)c1ccccc1)NCc1cccc(Cl)c1 do in these assays?
WRN helicase inh: 1.9%; PLK1 PBD block: 23.8µM*; PI5P4K alpha inh: -24.3; USP2a block: -5.8%; USP1 inh: -19.1%

What do the screens show for `C=CCNc1sc(C(=O)c2ccccc2)c(N)c1-c1nc2ccccc2s1`?
WRN helicase inh: -24.8%; PLK1 PBD block: 16.8µM*; PI5P4K alpha inh: -17.6; USP2a block: -0.8%; USP1 inh: -6.5%

What do the screens show for `CCc1ccc(CNC(=O)CCc2c(C)nn(-c3ccc(N4CCCC4)nn3)c2C)cc1`?
USP1 inh: -4.3%

How did CN(C(=O)CCc1nc(-c2ccccc2F)no1)c1ccc(Cl)cc1 do in these assays?
USP1 inh: -1.4%

What do the screens show for `CCN(CC)C(=O)c1cc([N+](=O)[O-])cc2c1-c1ccc([N+](=O)[O-])cc1C2=C(C#N)C#N`?
WRN helicase inh: -9.3%; PLK1 PBD block: 9.47µM*; PI5P4K alpha inh: -4.9; USP2a block: -2.2%; USP1 inh: inconclusive

Results for CC(SCc1cc(=O)n2c([nH]c3ccccc32)c1C#N)C(=O)O (stereo not given) ?
WRN helicase inh: inconclusive; PLK1 PBD block: 13.4µM*; PI5P4K alpha inh: inconclusive; USP2a block: 4.8%; USP1 inh: -8.8%

Results for O=C(/C=C/c1cccc([N+](=O)[O-])c1)Nc1cc(C(=O)O)cc(C(=O)O)c1 ?
WRN helicase inh: inconclusive; PLK1 PBD block: 10.6µM*; PI5P4K alpha inh: -16.2; USP2a block: -1.1%; USP1 inh: -15.7%

How did Cc1ccc(C)c(Cn2c(=O)n(C(C)C)c(=O)c3oc4ccccc4c32)c1 do in these assays?
USP1 inh: 2.4%

How did Cc1sc(/C=C2\C(=O)ON=C2c2ccccc2)cc1Br do in these assays?
USP2a block: 3.8%

Results for CCCCN(CC)C(=O)c1ccc2c(c1)NC(=O)c1ccccc1S2 ?
USP1 inh: -23.9%

What do the screens show for `O=C(CSc1nc2ccccc2s1)Nc1cc(S(=O)(=O)N2CCOCC2)ccc1O`?
WRN helicase inh: inconclusive; PLK1 PBD block: 10.6µM*; PI5P4K alpha inh: inconclusive; USP2a block: -3.9%; USP1 inh: -13.1%

How did CC1=NN(c2ccccc2)C(=O)/C1=C\c1ccc(Br)s1 do in these assays?
WRN helicase inh: -13.0%[11.6 µM]; PLK1 PBD block: 4.74µM*; PI5P4K alpha inh: 8.6; USP2a block: 4.6%; USP1 inh: -23.3%

What do the screens show for `COc1cccc(CNC(=O)C2Cc3ccccc3CN2C(C)=O)c1` (stereo not given)?
WRN helicase inh: 7.9%; PLK1 PBD block: 29.9µM*; PI5P4K alpha inh: 1.2; USP2a block: 3.1%; USP1 inh: -17.7%

How did Cn1c(=O)c2c([nH]c(=S)n2CCCc2ccccc2)n(C)c1=O do in these assays?
WRN helicase inh: 7.2%; PLK1 PBD block: -29.9%; PI5P4K alpha inh: -93.7*; USP2a block: 3.1%; USP1 inh: 3.6%

Results for Cc1ccc(-n2ncc3c(Nc4cccc(C)c4C)ncnc32)cc1 ?
USP1 inh: -20.1%

Results for Cc1ccc(-n2c(=O)c3cc4c(=O)n(-c5ccc(C)c(C)c5)c(=O)c4c(C(=O)c4ccc(C(=O)O)cc4)c3c2=O)cc1C ?
WRN helicase inh: -7.6%; PLK1 PBD block: 29.9µM*; PI5P4K alpha inh: -13.7; USP2a block: 0.0%; USP1 inh: -7.9%

Results for Cc1ccc(NC(=O)CN(C)Cc2cc(=O)n3ccsc3n2)cc1 ?
WRN helicase inh: -23.9%; PLK1 PBD block: -15.5%; PI5P4K alpha inh: 1.4; USP2a block: -0.2%; USP1 inh: 0.0%

Results for Cc1ccc2nc3c(nc2c1C)C(O)=C3O ?
WRN helicase inh: inconclusive; PLK1 PBD block: 10.6µM*; PI5P4K alpha inh: -8.2; USP2a block: 4.1%; USP1 inh: -20.4%

What do the screens show for `Cc1cc(NC(=O)CSc2nnc(Nc3ccccc3C)s2)no1`?
WRN helicase inh: 6.1%; PLK1 PBD block: 21.2µM*; PI5P4K alpha inh: -16.2; USP2a block: 0.0%; USP1 inh: -19.5%

What do the screens show for `Cc1ccccc1Nc1n[nH]c(=S)s1`?
WRN helicase inh: -2.8%; PLK1 PBD block: inconclusive; PI5P4K alpha inh: inconclusive; USP1 inh: -14.1%

Results for COC(=O)[C@@]1(C)[C@H]2C(=O)N(C)C(=O)[C@H]2[C@H]2CN=C(SCC(=O)c3ccccc3)N21 ?
WRN helicase inh: 1.8%; PLK1 PBD block: 23.8µM*; PI5P4K alpha inh: -29.7; USP2a block: 3.4%; USP1 inh: -7.4%

What do the screens show for `COc1ccccc1-c1noc(CCCC(=O)Nc2cc(C)ccc2C)n1`?
USP1 inh: -22.5%

Results for COc1ccc(C(c2c(C)[nH]n(-c3ccccc3)c2=O)c2c(C)[nH]n(-c3ccccc3)c2=O)cc1OC ?
WRN helicase inh: inconclusive; PLK1 PBD block: 2.67µM*; PI5P4K alpha inh: 4.9; USP2a block: -2.2%; USP1 inh: -33.4%

What do the screens show for `O=C(Cn1cccc1C(=O)c1ccccc1)NCc1ccc(Cl)cc1`?
WRN helicase inh: 8.7%; PLK1 PBD block: -3.8%; PI5P4K alpha inh: -4.5; USP2a block: -0.9%; USP1 inh: -16.1%
